Assay [1] concerns PRMT1 (protein arginine N-methyltransferase 1). In words: small molecules binding arginine methyltransferase PRMT1 – biochemical, small-molecule microarray, 635 nm fluorescence, primary screen (AID 1088).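 Also: binding of Prmt1 protein to compounds spotted on small-molecule microarray slides.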 The note with it: higher = more signal.
A short description of assay [2]: growth effects on S. cerevisiae YJM789 – YJM789 clinical isolate, OD600, 24 h, basal, primary screen (AID 1089).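 Also: growth of clinical yeast isolate S. cerevisiae YJM 789 seeded 1000 cells per well; test concentration not given here.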 The note with it: higher = more signal, called active from +8 up or from −8 down.
A short description of assay [3]: S. pombe growth modifiers, basal conditions – strain 972, OD600, 24 h, no modulator, primary screen (AID 1090).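 Also: basal condition with compound alone and no growth modifier present; test concentration not given here.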 The note with it: S. pombe 972 growth, higher = more signal, called active from +8 up or from −8 down.
Assay [4] is described as follows: budding yeast growth modifiers under rapamycin – strain BY4716, OD600, 96 h, primary screen (AID 1091). Also: test concentration not given here. The note with it: S. cerevisiae BY4716 + rapamycin, higher = more signal, called active from +8 up or from −8 down.
In assay [5] the target is Torsin-1A-interacting protein 2 (Homo sapiens) (UniProt Q8NFQ8). Put plainly: small molecules binding lysate-expressed LULL1 – cell lysate, human LULL1 lysate, 635/667 nm fluorescence, primary screen (AID 1092).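 Also: probe is lysate of COS7 cells overexpressing human LULL1; score merges per-feature 667 nm fluorescence with signal-to-noise.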 The note with it: small-molecule microarray, hLULL1 lysate binding, 635 nm fluorescence; higher = more signal.
Chain of Torsin-1A-interacting protein 2 (Homo sapiens) (Q8NFQ8 whole entry, looked up): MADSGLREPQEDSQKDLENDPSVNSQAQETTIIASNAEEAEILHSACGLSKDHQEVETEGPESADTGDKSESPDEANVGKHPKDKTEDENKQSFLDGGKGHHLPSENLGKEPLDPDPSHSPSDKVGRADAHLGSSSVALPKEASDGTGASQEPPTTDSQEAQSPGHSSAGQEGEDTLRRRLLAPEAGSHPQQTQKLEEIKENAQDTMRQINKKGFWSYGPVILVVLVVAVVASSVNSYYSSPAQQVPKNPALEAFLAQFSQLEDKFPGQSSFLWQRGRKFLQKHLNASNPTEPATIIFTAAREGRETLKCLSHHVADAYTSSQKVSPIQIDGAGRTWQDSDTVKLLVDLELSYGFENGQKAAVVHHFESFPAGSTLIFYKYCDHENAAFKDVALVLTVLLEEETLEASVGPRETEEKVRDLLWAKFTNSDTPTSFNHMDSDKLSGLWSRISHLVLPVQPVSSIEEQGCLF
Assay [6] in a line: optical density change of DRC41 E. coli – strain DRC41, OD650, 24 h, E. coli filamentation project, primary screen (AID 1093).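 Also: MC1000 strain lacking acrAB efflux and sulA so SOS filamentation is blocked; test concentration not given here.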 The note with it: E. coli DRC41 growth, higher = more signal, called active from +8 up or from −8 down.
The nature of assay [7]: probe aLefty2 binding to arrayed compounds – biochemical, biotinylated probe, 635/667 nm fluorescence, primary screen (AID 1094).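 Also: score merges spot fluorescence near 667 nm with spot signal-to-noise ratio.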 The note with it: small-molecule microarray, higher = more signal.
Assay [8] has as its system Noggin (protein binding on small-molecule microarray). In words: small molecules binding Noggin protein – biochemical, 635/667 nm fluorescence, primary screen (AID 1095).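 Also: score merges 667 nm feature fluorescence with signal to noise over triplicate slides.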 The note with it: 635 nm fluorescence, higher = more signal.
Assay [9] deals with Neurogenic locus notch homolog protein 3 (Homo sapiens) (UniProt Q9UM47). In words: small molecules binding NOTCH3 protein – biochemical, 635/667 nm fluorescence, primary screen (AID 1096). The note with it: small-molecule microarray, 635 nm fluorescence, higher = more signal.
Chain of Neurogenic locus notch homolog protein 3 (Homo sapiens) (Q9UM47 whole entry, looked up): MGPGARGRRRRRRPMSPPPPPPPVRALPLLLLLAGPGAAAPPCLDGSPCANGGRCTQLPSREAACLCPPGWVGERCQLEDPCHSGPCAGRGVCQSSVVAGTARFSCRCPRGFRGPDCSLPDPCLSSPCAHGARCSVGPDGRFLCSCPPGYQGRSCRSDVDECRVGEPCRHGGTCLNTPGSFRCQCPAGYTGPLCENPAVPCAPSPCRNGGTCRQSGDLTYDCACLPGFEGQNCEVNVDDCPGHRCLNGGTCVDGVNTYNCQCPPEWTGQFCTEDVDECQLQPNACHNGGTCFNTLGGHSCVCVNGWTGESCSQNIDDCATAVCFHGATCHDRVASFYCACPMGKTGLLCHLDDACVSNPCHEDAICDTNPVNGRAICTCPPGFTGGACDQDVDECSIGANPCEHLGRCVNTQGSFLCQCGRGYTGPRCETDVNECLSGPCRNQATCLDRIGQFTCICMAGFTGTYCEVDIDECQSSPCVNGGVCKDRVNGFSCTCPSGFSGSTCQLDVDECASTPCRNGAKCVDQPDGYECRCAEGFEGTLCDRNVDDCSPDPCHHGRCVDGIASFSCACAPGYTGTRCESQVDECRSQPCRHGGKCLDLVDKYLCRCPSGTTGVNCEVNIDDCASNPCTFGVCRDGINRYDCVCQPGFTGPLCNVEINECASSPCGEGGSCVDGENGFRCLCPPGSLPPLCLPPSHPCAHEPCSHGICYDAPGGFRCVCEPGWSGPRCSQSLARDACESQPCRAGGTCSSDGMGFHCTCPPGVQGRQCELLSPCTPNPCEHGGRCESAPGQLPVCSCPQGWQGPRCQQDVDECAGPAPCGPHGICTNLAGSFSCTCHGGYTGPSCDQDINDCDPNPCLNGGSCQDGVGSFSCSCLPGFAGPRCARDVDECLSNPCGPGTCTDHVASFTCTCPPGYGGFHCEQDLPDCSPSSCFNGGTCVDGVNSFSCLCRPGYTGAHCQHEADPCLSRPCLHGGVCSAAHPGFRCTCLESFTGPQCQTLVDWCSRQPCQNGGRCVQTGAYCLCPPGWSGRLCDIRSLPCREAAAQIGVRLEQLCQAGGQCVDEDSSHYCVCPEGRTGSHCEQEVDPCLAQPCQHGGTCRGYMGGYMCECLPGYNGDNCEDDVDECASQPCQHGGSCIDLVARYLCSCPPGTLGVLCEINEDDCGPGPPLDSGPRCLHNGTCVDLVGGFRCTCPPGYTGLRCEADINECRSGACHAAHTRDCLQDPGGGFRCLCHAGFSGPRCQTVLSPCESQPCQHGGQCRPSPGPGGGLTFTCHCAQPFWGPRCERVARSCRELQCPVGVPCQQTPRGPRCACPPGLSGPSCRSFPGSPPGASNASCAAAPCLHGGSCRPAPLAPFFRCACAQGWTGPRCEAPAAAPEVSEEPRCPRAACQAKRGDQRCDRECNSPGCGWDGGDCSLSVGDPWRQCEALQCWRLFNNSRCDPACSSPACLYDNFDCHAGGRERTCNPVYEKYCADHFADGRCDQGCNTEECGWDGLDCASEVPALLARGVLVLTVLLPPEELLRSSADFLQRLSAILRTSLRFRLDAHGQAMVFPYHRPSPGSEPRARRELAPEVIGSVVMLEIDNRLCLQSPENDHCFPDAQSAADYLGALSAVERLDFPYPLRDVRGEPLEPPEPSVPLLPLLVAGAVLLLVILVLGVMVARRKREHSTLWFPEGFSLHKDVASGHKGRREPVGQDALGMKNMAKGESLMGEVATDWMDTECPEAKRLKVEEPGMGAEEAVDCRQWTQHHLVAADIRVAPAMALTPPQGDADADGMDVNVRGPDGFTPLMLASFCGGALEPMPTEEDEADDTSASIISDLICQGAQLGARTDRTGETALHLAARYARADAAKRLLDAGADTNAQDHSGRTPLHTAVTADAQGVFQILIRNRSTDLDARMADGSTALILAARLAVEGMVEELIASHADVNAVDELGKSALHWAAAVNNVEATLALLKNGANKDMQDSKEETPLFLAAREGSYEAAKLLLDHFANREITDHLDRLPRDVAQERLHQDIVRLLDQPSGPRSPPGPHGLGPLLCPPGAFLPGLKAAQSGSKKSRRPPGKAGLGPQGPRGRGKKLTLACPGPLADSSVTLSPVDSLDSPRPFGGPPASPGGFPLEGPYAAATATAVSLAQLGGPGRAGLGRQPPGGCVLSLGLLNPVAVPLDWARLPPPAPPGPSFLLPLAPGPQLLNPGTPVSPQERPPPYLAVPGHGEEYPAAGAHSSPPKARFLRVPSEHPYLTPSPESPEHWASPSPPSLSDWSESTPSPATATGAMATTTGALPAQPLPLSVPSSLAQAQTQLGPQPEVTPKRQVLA
Assay [10] in a line: probe aEGFR binding to arrayed compounds – biochemical, biotinylated probe, 635/667 nm fluorescence, primary screen (AID 1097).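 Also: probe is a biotinylated anti-EGFR antibody binding compounds printed on slides; score combines fluorescence near 667 nm and signal to noise of each spot.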 The note with it: small-molecule microarray, higher = more signal.
Assay [11] deals with Plasmodium falciparum Sir2 (PF13_0152, Sir2A). In words: Plasmodium falciparum Sir2A binding compounds – biochemical, small-molecule microarray, 635 nm fluorescence, primary screen (AID 1098).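 Also: score merges spot fluorescence intensity with its signal-to-noise ratio.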 The note with it: fluorescence 635 nm, higher = more signal.
A short description of assay [12]: probe aDKK1 binding to arrayed compounds – biochemical, biotinylated probe, 635/667 nm fluorescence, primary screen (AID 1099).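 Also: score merges 667nm spot fluorescence with signal to noise across triplicate slides; reference of the scale not given here.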 The note with it: small-molecule microarray, higher = more signal.
A short description of assay [13]: probe aCHRDL2 binding to arrayed compounds – biochemical, biotinylated probe, 635/667 nm fluorescence, primary screen (AID 1100). The note with it: small-molecule microarray, higher = more signal.
The nature of assay [14]: change in splice reporter luminescence, either direction, cell-based, HEK293, spliceosome inhibition project, primary screen (AID 1101).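 Also: HEK293 cells carrying a splicing-competent luciferase reporter gene; test concentration not given here.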 The note with it: HEK293 splicing luciferase reporter, 24 h, higher = more signal, called active from +8 up or from −8 down. In general terms: A reporter such as luciferase makes a cellular process visible.
For assay [15], the target named is Fibroblast growth factor 10 (Homo sapiens) (UniProt O15520). Put plainly: compounds binding fibroblast growth factor 10 – biochemical, small-molecule microarray, 635 nm fluorescence, primary screen (AID 1102). The note with it: FGF10 binding, fluorescence 635 nm, higher = more signal.
Chain of Fibroblast growth factor 10 (Homo sapiens) (O15520 whole entry, looked up): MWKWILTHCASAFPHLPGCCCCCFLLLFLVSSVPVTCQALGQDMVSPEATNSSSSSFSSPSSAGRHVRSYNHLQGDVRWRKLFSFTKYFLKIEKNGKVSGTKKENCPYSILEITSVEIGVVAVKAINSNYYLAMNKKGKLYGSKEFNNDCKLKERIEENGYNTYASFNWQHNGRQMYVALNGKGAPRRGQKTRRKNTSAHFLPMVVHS
In assay [16] the test system is glycogen synthase kinase-3 (GSK3A per assay name; protocol says GSK3B). Put plainly: compounds binding glycogen synthase kinase-3 – biochemical, small-molecule microarray, 635 nm fluorescence, GSK3A, primary screen (AID 1103). Also: the record names both GSK3A and GSK3B. The note with it: fluorescence 635 nm, higher = more signal.
Assay [17] concerns the target Epidermal growth factor receptor (Homo sapiens) (UniProt P00533). In words: compounds binding epidermal growth factor receptor – biochemical, small-molecule microarray, 635 nm fluorescence, primary screen (AID 1104).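 Also: score merges 667 nm emission intensity with spot signal to noise over triplicate slides.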 The note with it: EGFR binding, higher = more signal.
The target in assay [18] is Follistatin-related protein 3 (Homo sapiens) (UniProt O95633). Put plainly: compounds binding follistatin-related protein 3 – biochemical, small-molecule microarray, 635 nm fluorescence, primary screen (AID 1105).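 Also: score merges emission near 667 nm and signal to noise per printed spot across three slides.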 The note with it: FSTL3 binding, higher = more signal.
Chain of Follistatin-related protein 3 (Homo sapiens) (O95633 whole entry, looked up): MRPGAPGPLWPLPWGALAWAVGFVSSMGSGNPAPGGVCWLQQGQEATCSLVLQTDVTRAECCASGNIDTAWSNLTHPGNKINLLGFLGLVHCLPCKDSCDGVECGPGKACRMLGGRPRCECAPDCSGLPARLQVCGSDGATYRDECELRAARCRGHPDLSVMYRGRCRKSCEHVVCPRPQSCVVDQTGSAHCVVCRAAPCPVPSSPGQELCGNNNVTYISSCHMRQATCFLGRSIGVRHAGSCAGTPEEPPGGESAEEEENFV
Assay [19] deals with Dickkopf-related protein 1 (Homo sapiens) (UniProt O94907). In words: small molecules binding DKK1 protein – biochemical, small-molecule microarray, 635 nm fluorescence scan, primary screen (AID 1106).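 Also: score merges emission near 667 nm with signal to noise over three replicate slides.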 The note with it: higher = more signal.
Chain of Dickkopf-related protein 1 (Homo sapiens) (O94907 whole entry, looked up): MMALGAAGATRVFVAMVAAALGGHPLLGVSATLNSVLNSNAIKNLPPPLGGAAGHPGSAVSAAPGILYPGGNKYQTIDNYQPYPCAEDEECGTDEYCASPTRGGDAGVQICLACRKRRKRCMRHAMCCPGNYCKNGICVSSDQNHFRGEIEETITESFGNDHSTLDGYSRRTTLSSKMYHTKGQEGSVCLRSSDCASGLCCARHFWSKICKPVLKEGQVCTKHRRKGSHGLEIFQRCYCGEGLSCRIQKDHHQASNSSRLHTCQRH
The test system of assay [20] is Inhibin beta A chain (activin A). In words: small molecules binding activin A – biochemical, small-molecule microarray, 635 nm fluorescence scan, primary screen (AID 1107).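 Also: mouse activin A protein probed at 4.33 µg/mL on printed slides; score merges bound-protein fluorescence near 667 nm with spot signal-to-noise.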 The note with it: INHBA, higher = more signal.

Molecules are shown by their SMILES. Activity calls are given as the source filed them.

Chain of Epidermal growth factor receptor (Homo sapiens) (P00533 whole entry, looked up): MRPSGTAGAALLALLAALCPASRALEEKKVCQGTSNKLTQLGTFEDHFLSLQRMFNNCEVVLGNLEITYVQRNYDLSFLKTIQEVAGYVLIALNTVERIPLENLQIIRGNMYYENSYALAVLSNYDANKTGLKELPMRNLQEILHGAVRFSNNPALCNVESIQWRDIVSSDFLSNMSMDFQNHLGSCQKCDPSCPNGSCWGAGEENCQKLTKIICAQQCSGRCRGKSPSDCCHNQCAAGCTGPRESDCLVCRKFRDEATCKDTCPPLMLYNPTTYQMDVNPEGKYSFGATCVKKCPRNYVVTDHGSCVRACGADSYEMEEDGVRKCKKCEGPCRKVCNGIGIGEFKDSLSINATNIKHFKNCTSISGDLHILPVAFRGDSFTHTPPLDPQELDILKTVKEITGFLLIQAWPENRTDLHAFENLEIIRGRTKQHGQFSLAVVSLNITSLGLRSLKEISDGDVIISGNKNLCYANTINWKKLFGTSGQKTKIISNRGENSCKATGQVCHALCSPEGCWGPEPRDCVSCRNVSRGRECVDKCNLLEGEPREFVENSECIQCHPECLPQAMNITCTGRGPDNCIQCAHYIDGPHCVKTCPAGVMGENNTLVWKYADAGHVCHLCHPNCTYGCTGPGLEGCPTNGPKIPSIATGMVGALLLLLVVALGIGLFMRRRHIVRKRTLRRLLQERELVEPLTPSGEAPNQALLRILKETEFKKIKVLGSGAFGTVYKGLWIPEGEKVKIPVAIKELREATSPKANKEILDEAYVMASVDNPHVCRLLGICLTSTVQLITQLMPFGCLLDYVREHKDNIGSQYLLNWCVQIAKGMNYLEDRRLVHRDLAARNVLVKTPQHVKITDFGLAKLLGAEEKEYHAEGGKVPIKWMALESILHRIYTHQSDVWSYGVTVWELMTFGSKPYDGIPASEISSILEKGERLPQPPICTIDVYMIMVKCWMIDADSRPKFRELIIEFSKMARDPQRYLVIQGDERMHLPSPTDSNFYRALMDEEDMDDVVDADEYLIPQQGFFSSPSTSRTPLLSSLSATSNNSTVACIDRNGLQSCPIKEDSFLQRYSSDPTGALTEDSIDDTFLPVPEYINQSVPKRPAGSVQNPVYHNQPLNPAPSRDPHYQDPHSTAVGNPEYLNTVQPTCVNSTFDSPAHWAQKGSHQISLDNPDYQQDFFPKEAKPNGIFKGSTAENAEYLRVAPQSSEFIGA

For the molecule `CC(C)N1CC=CC23O[C@@H]4/C=C\CCCOC(=O)C4[C@H]2C(=O)N(CCO)[C@@H]3C1=O` (stereo not given in full), the composite z-score in assay [1] was 0.885; in assay [5] it was 1.95; in assay [7] it was -0.0766; in [8] it was -0.715; in [9], -0.0811; in assay [10], -0.173. The composite z-score was 1.01 in assay [11]; 0.155 in assay [12]; 0.677 in assay [13]; -0.363 in assay [15]; -0.456 in assay [16]; -1.02 in [17]. In addition, the results for the composite z-score in assay [18], in [19] and in assay [20] were -0.516, -1.08 and 1.45, respectively. Also, the z-score in [2] is -1.92 (inactive); in [3], -3.04 (inactive); in assay [4], -1.77 (inactive); in [6] it was 3.25 (inactive); in assay [14], -1.84 (inactive).

`C=C(/C(=C/C[C@@H](OC(=O)c1ccncc1)c1ccc(CO)o1)c1cnc2ccccc2c1)C(C)C`: the composite z-score in assay [1] is 1.54; in assay [5], 1.1; in [7], -0.0569; in assay [8] it was 1.08; in [9] it was 1.09; in assay [10], 0.0009. The composite z-score in assay [11] is 0.885; in assay [12], 0.138; in assay [13], -0.157; in [15] it was 1.06; in assay [16], 1.29; in [17] it was 0.623. The figures for the composite z-score in assay [18], in assay [19] and in assay [20] were 1.43, 0.574 and 1.58, respectively. In addition, the z-score is -0.0873 (inactive) in [2]; -2.27 (inactive) in assay [3]; -0.147 (inactive) in [4]; 1.23 (inactive) in assay [6]; 0.168 (inactive) in [14].

In the case of `O=C1O[C@H](c2ccccc2)[C@H](c2ccccc2)N2[C@H]1[C@@H](C(=O)NC[C@H](O)c1ccccc1)[C@]1(C(=O)Nc3ccc(C#CC4(O)CCCCCC4)cc31)[C@H]2c1ccc(OCCO)cc1`, the composite z-score in assay [1] amounted to 1.32; in [5] it was 2.72; in assay [7] it was 0.159; in assay [8], 0.423; in assay [9], 0.868; in assay [10], 0.0301. Moreover, the composite z-score is 1.03 in [11]; 0.539 in [12]; 0.713 in assay [13]; 0.599 in [15]; 0.563 in [16]; 0.0371 in [17]. Moreover, the values for the composite z-score in [18], in [19] and in assay [20] were 0.411, 0.0407 and 0.0385, respectively. Moreover, the z-score in assay [2] was 1.93 (inactive); in assay [3], -0.538 (inactive); in assay [4] it was 4.16 (inactive); in [6], 3.35 (inactive); in assay [14] it was -0.717 (inactive).

As to `Cc1ccccc1C(O)C1C=CC2C(=O)N(c3ccccc3)C(=O)C2N1Nc1ccc(C#N)cc1` (stereo not given), the composite z-score came to 1.51 in [1]; 2.89 in [5]; 0.854 in assay [7]; 0.247 in assay [8]; 1.07 in assay [9]; 0.413 in assay [10]. In addition, the composite z-score was found to be 1.56 in assay [11]; 1.35 in assay [12]; 1.4 in assay [13]; 1.16 in [15]; 1.3 in assay [16]; 0.832 in assay [17]. Also, the results for the composite z-score in assay [18], in [19] and in assay [20] were 1.05, 0.311 and 0.958, respectively. In addition, the z-score was 0.907 (inactive) in [2]; 1.85 (inactive) in [3]; 3.52 (inactive) in [4]; 0.478 (inactive) in [6]; 0.898 (inactive) in [14].

On to `CCCNC(=O)[C@@]1(Sc2ccc(C)cc2)CC(=O)N(Cc2ccccc2Cl)[C@@H]1c1ccc(CO)cc1`, for which the composite z-score in [1] was 1.33; in assay [5], 1.64; in assay [7], 0.0493; in [8] it was 1.06; in assay [9], 1.11; in [10] it was -0.0082. For the same molecule, the composite z-score in [11] stood at 0.237; in assay [12] it was 0.866; in assay [13] it was 0.956; in assay [15], 0.719; in assay [16], 1.28; in [17], 0.566. Besides, the composite z-score in assay [18] amounted to 1.06; in assay [19], 1.22; in [20], 1.42. Further, the z-score in [2] is -1.08 (inactive); in [3], -3.1 (inactive); in [4] it was -2.53 (inactive); in [6] it was 0.298 (inactive); in [14], -2.31 (inactive).

As to `CCOC(=O)C1=CC[C@@H](c2ccccc2)N(S(=O)(=O)c2ccc(C)cc2)[C@H]1C`, the composite z-score in assay [1] came out at 1.53; in [5] it was 3.41; in [7], 0.0018; in assay [8], 0.672; in [9] it was 1.09; in assay [10], 0.114. Also, the composite z-score was 1.09 in assay [11]; 0.821 in assay [12]; 0.567 in assay [13]; 1.4 in assay [15]; 0.312 in assay [16]; 1.02 in assay [17]. The composite z-score is 1.38 in [18], 0.635 in [19] and 0.258 in assay [20]. In addition, the z-score in assay [2] is 0.889 (inactive); in assay [3], -0.212 (inactive); in assay [4], 2.81 (inactive); in [6] it was -0.607 (inactive); in assay [14] it was -0.993 (inactive).

In the case of `C=CC[C@]1(C(=O)NCC(O)CO)N=C(c2ccc(OCCCO)cc2)O[C@H]1c1ccccc1` (stereo not given in full), the composite z-score is 0.16 in assay [1]; 3.57 in [5]; 0.0544 in assay [7]; -0.923 in assay [8]; -0.898 in assay [9]; -0.169 in [10]. Also, the composite z-score in [11] is 1.23; in assay [12], 1.21; in assay [13], 1.3; in [15], -0.159; in assay [16], 0.321; in assay [17], -1.48. For the same molecule, the composite z-score in [18] is -1.7; in [19] it was -0.296; in [20], 0.236. Also, the z-score in [2] is -1.44 (inactive); in assay [3], -0.514 (inactive); in assay [4], -1.18 (inactive); in assay [6], 2.05 (inactive); in assay [14] it was 0.164 (inactive).

Turning to `CO[C@H]1COC(=O)[C@H](CCSC)NC(=O)CC=C[C@@H](C)COC(=O)[C@@H](OCc2ccccc2)C=C[C@@H]1C`, the composite z-score in assay [1] is 1.13; in [5] it was -0.84; in assay [7], -0.222; in assay [8], 1.93; in assay [9] it was 0.13; in [10], -0.0131. The composite z-score was 0.979 in [11]; 0.981 in assay [12]; -1.41 in assay [13]; 0.485 in assay [15]; 0.743 in [16]; 0.574 in assay [17]. Also, the composite z-score in assay [18] stood at 1.15; in [19], 2; in assay [20], 0.397. For the same molecule, the z-score in [2] is 0.891 (inactive); in assay [3], 0.353 (inactive); in [4], 0.97 (inactive); in assay [6], 0.109 (inactive); in assay [14] it was -0.342 (inactive).

In the case of `C=C(CCCC)/C(=C/C[C@@H](OC(=O)c1ccncc1)c1ccc(CO)o1)c1cnc2ccccc2c1`, the composite z-score in [1] came to 1.54; in [5] it was 2.54; in assay [7] it was 0.0561; in assay [8] it was 1.64; in [9] it was 1.02; in assay [10], 0.0071. For the same molecule, the composite z-score was 0.201 in assay [11]; 0.144 in assay [12]; -0.524 in assay [13]; 1.48 in assay [15]; 1.32 in assay [16]; 1.36 in [17]. Also, the figures for the composite z-score in assay [18], in assay [19] and in [20] were 1.62, 1.53 and 1.82, respectively. In addition, the z-score was 0.396 (inactive) in [2]; -2.43 (inactive) in assay [3]; 0.322 (inactive) in assay [4]; 1.25 (inactive) in [6]; 0.0419 (inactive) in [14].
